Inconclusive results are not listed. Active and inactive are the calls of the source. Unless noted, calls come from the whole dose curve; as a rule, active = well fitted curve in the direction sought with a large enough effect in the repeat runs; inconclusive = weak or mixed curves; inactive = no such curve, though single readings can be large; an effect the other way counts as inactive or inconclusive.
Tested on: not listed separately
Assay: qHTS assay to identify small molecule antagonists of the estrogen related receptor (ERR) signaling pathway (AID 1224819; note: nearly all actives have a fitted effect of over 50% in size; note: potency is the fitted concentration of half-maximal effect)
Settings: ERR reporter cell line, luciferase inhibition; series mostly up to 46.1 µM; activity change, negative = inhibition: at the top concentration
Procedure, shortened: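 qHTS in ERR cells, 2,000/well, 1536 format. Cpd (DMSO) added after 6 h settle, 18 h 37 C. One-Glo luminescence, 30 min RT.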
% is set by controls: 0 for no effect and ±100 for the full control effect.

For `Oc1cc2c(c(Cl)c1O)CCNCC2c1ccccc1` (stereo unspecified), which Potency is on record?
Its Potency is 8.41 µM (active).

Which Potency does the source give for `CCN(CC)CCOc1ccc(Nc2ncc3cc(-c4c(Cl)cccc4Cl)c(=O)n(C)c3n2)cc1` here?
Its Potency is 9.08 µM (active).

Which “activity change, negative = inhibition” value does the source give for `Cc1nc(N=Nc2cc(S(=O)(=O)O)c3cc([N+](=O)[O-])cc(S(=O)(=O)O)c3c2)c(COP(=O)(O)O)c(C=O)c1O` here?
Its value is -5.24% (inactive).

For `COc1cc(NS(C)(=O)=O)ccc1Nc1c2ccccc2nc2ccccc12`, which Potency is on record?
The Potency was 0.779 µM (active).

Tested on: not listed separately
Assay: qHTS assay to identify small molecule agonists of the estrogen related receptor (ERR) signaling pathway (AID 1224820)
Settings: ERR reporter cell line, luciferase agonist mode; series mostly up to 46.1 µM; activation: at the top concentration
Procedure, shortened: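 After 6 h plating (2,000 cells/well) and 18 h compound treatment at 37 C, ERR cells were lysed with One-Glo and luminescence read after 30 min at room temperature.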

With `Cc1ccccc1/C=C/C1=NCCN1` as the compound, how does the “activation” value read?
The value was -25.7% (inactive).

Which “activation” value does the source give for `CCCc1c(-c2ccc(O)cc2)nn(-c2ccc(O)cc2)c1-c1ccc(O)cc1` here?
Its value is -23.5% (inactive).

For `Oc1cc2c(c(Cl)c1O)CCNCC2c1ccccc1` (stereo unspecified), which “activation” value is on record?
Its value is -61% (inactive).

With `CCN(CC)CCOc1ccc(Nc2ncc3cc(-c4c(Cl)cccc4Cl)c(=O)n(C)c3n2)cc1` as the compound, how does the “activation” value read?
Its value is -95.5% (inactive).

For `Clc1ccc(N2CCN(Cc3cc4ccccn4n3)CC2)cc1`, which “activation” value is on record?
Its value is -63.1% (inactive).

For `Cc1nc(N=Nc2cc(S(=O)(=O)O)c3cc([N+](=O)[O-])cc(S(=O)(=O)O)c3c2)c(COP(=O)(O)O)c(C=O)c1O`, which “activation” value is on record?
The value was -5.2% (inactive).

For `O=[N+]([O-])c1ccc(CNc2nc(NCc3cccc(C(F)(F)F)c3)nc3nc[nH]c23)cc1`, which “activation” value is on record?
The value was -67.9% (inactive).

With `N=C(N)c1ccc(N)cc1` as the compound, how does the “activation” value read?
Its value is -36% (inactive).

For `CC(C)[C@H](NC(=O)OCc1ccccc1)C(=O)N[C@H](C=O)Cc1ccccc1`, which “activation” value is on record?
The value was -34.6% (inactive).

Which “activation” value does the source give for `CCCCCCN(CCCCCC)C(=O)Cc1c(-c2ccc(F)cc2)[nH]c2ccccc12` here?
Its value is -60.8% (inactive).

Which “activation” value does the source give for `COc1cc(NS(C)(=O)=O)ccc1Nc1c2ccccc2nc2ccccc12` here?
The value was -61.5% (inactive).

Tested on: estrogen-related receptor alpha (ERRalpha) with PGC-1alpha coactivator, human
Assay: qHTS assay to identify small molecule antagonists of the estrogen related receptor signaling pathway with the pleiotropic PPARgamma coactivator (PGC) (AID 1224821; calls by dose curve;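 note: lower luminescence signal means antagonism of PGC/ERR signalling; nearly all actives have a fitted effect of over 50% in size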)
Settings: ERR/PGC reporter cell line, luciferase, antagonist mode; series mostly up to 46.1 µM; activity change, negative = inhibition: at the top concentration
Procedure, shortened: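 Luminescence from One-Glo luciferase reagent (30 min, room temperature) measured after 18 h compound treatment at 37 °C. Cells carry the PGC/ERR reporter and were seeded 6 h prior to dosing.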

For `COC(=O)c1c(C)[nH]c(C)c1C(=O)c1ccccc1Cc1ccccc1`, which “activity change, negative = inhibition” value is on record?
Its value is 11.4% (inactive).

Which “activity change, negative = inhibition” value does the source give for `CCN(CC)CCOc1ccc(Nc2ncc3cc(-c4c(Cl)cccc4Cl)c(=O)n(C)c3n2)cc1` here?
The value was -101% (inactive).

With `Cc1nc(N=Nc2cc(S(=O)(=O)O)c3cc([N+](=O)[O-])cc(S(=O)(=O)O)c3c2)c(COP(=O)(O)O)c(C=O)c1O` as the compound, how does the “activity change, negative = inhibition” value read?
Its value is -15.9% (inactive).

With `CCCCCCCC/C=C\CCCCCCCC(=O)NCCc1ccc(O)c(O)c1` as the compound, how does the “activity change, negative = inhibition” value read?
The value was 41.9% (inactive).

Which “activity change, negative = inhibition” value does the source give for `COc1ccc(-c2cc(=O)c3c(O)c(OC)c(OC)cc3o2)cc1O` here?
The value was 14.3% (inactive).

With `COc1cc(NS(C)(=O)=O)ccc1Nc1c2ccccc2nc2ccccc12` as the compound, how does the “activity change, negative = inhibition” value read?
Its value is 124% (inactive).

Tested on: not listed separately
Assay: qHTS assay to identify small molecule antagonists of the estrogen related receptor signaling pathway with the pleiotropic PPARgamma coactivator (PGC) cell viability counter screen (AID 1224822; note: potency is the fitted concentration of half-maximal effect;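 note: viability read after 17.5 h compound exposure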)
Settings: ERR/PGC reporter cell line viability counter screen; series mostly up to 46.1 µM; viability change, negative = cytotoxic: at the top concentration
Procedure, shortened: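 Multiplexed viability counter screen run in PGC/ERR cells treated with compounds for 17.5 h at 37 C; live-cell protease signal measured by CellTiter-Fluor fluorescence.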

For `COC(=O)c1c(C)[nH]c(C)c1C(=O)c1ccccc1Cc1ccccc1`, which “viability change, negative = cytotoxic” value is on record?
Its value is -6.05% (inactive).

Which “viability change, negative = cytotoxic” value does the source give for `O=C1NC(O)=NC1(c1ccccc1)c1ccccc1` here?
The value was 5.63% (inactive).

With `CC(=O)SC1CC2=CC(=O)CC[C@]2(C)C2CC[C@@]3(C)C(CC[C@@]34CCC(=O)O4)C12` (stereo partly specified) as the compound, how does the “viability change, negative = cytotoxic” value read?
The value was -8.6% (inactive).

With `C=C[C@H]1CN2CC[C@@H]1C[C@H]2[C@H](O)c1ccnc2ccc(OC)cc12` as the compound, how does the “viability change, negative = cytotoxic” value read?
Its value is 5.2% (inactive).

For `C=C[C@H]1CN2CC[C@@H]1C[C@@H]2[C@@H](O)c1ccnc2ccc(OC)cc12`, which “viability change, negative = cytotoxic” value is on record?
Its value is -9.04% (inactive).

Which “viability change, negative = cytotoxic” value does the source give for `c1ccc(C2CN3CCSC3=N2)cc1` (stereo unspecified) here?
The value was -6.08% (inactive).

For `CC(C)NC[C@H](O)COc1cccc2[nH]ccc12`, which “viability change, negative = cytotoxic” value is on record?
The value was 12.5% (inactive).

For `CCCCCCCCCCCCCCC[C@H](O)[C@H](N)CO`, which “viability change, negative = cytotoxic” value is on record?
Its value is -13.9% (inactive).

For `CN1C2CCC1CC(OC(=O)C(CO)c1ccccc1)C2` (stereo unspecified), which Potency is on record?
Its Potency is “inactive”.

With `Nc1ncnc2c1ncn2[C@@H]1O[C@H](CO)C(O)[C@H]1O` (stereo partly specified) as the compound, how does the “viability change, negative = cytotoxic” value read?
The value was 6.19% (inactive).

Which “viability change, negative = cytotoxic” value does the source give for `N.N.O=C(O)C1(C(=O)O)CCC1.[Pt+2]` here?
Its value is 10% (inactive).

For `COc1cc(C(O)CO)ccc1O` (stereo unspecified), which “viability change, negative = cytotoxic” value is on record?
The value was 2.09% (inactive).

For `CCC1(O)CC2CN(CCc3c([nH]c4ccccc34)[C@@](C(=O)OC)(c3cc4c(cc3OC)N(C=O)C3[C@]45CCN4CC=C[C@@](CC)([C@@H](OC(C)=O)[C@]3(O)C(=O)OC)[C@H]45)C2)C1` (stereo partly specified), which “viability change, negative = cytotoxic” value is on record?
The value was -4.26% (inactive).

For `CCN(CC)CCOc1ccc(Nc2ncc3cc(-c4c(Cl)cccc4Cl)c(=O)n(C)c3n2)cc1`, which Potency is on record?
The Potency was 1.74 µM (active).

Which “viability change, negative = cytotoxic” value does the source give for `CC1=C(C(=O)O)N2C(=O)[C@@H](NC(=O)C(N)C3=CCC=CC3)[C@H]2SC1` (stereo partly specified) here?
The value was 7.99% (inactive).

Which “viability change, negative = cytotoxic” value does the source give for `O=[N+]([O-])c1ccc(CNc2nc(NCc3cccc(C(F)(F)F)c3)nc3nc[nH]c23)cc1` here?
The value was -19.3% (inactive).

For `COc1cc([C@@H]2c3cc4c(cc3[C@H](O)C3COC(=O)[C@@H]32)OCO4)cc(OC)c1OC` (stereo partly specified), which “viability change, negative = cytotoxic” value is on record?
Its value is -23.7% (inactive).

Which “viability change, negative = cytotoxic” value does the source give for `CN1C2CCC1CC(OC(=O)c1c[nH]c3ccccc13)C2` (stereo unspecified) here?
The value was -6.55% (inactive).

With `N=C(N)c1ccc(N)cc1` as the compound, how does the “viability change, negative = cytotoxic” value read?
The value was -5.61% (inactive).

With `CC(N)(Cc1ccc(O)c(O)c1)C(=O)O` (stereo unspecified) as the compound, how does the “viability change, negative = cytotoxic” value read?
Its value is -3.03% (inactive).

Which “viability change, negative = cytotoxic” value does the source give for `CC(C)NC[C@H](O)COc1ccc(CC(N)=O)cc1` here?
The value was 9.94% (inactive).

For `CN(C)CCC(c1ccc(Br)cc1)c1ccccn1` (stereo unspecified), which “viability change, negative = cytotoxic” value is on record?
The value was -3.12% (inactive).

With `NCC(O)c1ccc(O)c(O)c1` (stereo unspecified) as the compound, how does the “viability change, negative = cytotoxic” value read?
The value was 2.65% (inactive).

For `COc1ccc(-c2cc(=O)c3c(O)c(OC)c(OC)cc3o2)cc1O`, which “viability change, negative = cytotoxic” value is on record?
The value was -25.7% (inactive).

With `COc1cc2c(cc1OC)C1CC(=O)C(CC(C)C)CN1CC2` (stereo unspecified) as the compound, how does the “viability change, negative = cytotoxic” value read?
The value was 10.2% (inactive).

With `CC[C@H]1OC(=O)[C@H](C)C(O[C@H]2C[C@@](C)(OC)[C@@H](O)[C@H](C)O2)[C@H](C)[C@@H](OC2O[C@H](C)C[C@H](N(C)C)[C@H]2O)[C@](C)(O)C[C@@H](C)CN(C)[C@H](C)[C@@H](O)[C@]1(C)O` (stereo partly specified) as the compound, how does the “viability change, negative = cytotoxic” value read?
Its value is -20.6% (inactive).

With `CC(C)NC[C@H](O)COc1cccc2ccccc12` as the compound, how does the “viability change, negative = cytotoxic” value read?
The value was -15.9% (inactive).

With `Oc1cc(O)c2c(c1)O[C@H](c1ccc(O)c(O)c1)[C@@H](O)C2` as the compound, how does the “viability change, negative = cytotoxic” value read?
The value was 7.54% (inactive).

With `Nc1ccn([C@H]2O[C@H](CO)[C@@H](O)C2(F)F)c(=O)n1` as the compound, how does the “viability change, negative = cytotoxic” value read?
The value was 13.3% (inactive).

With `COc1cc(NS(C)(=O)=O)ccc1Nc1c2ccccc2nc2ccccc12` as the compound, how does the Potency read?
Its Potency is 18.1 µM (active).

Source: PubChem BioAssay (Tox21)
